RE007 growth inh – less growth of the S. pombe RE007 Vpr strain; S. pombe RE007 Vpr strain, BacTiter-Glo ATP luminescence, 24 h; Potency, µM (highest dose often 92.2 µM), usual class: inhibitors; 360,000 tested, 0.21% active; AID 651644; active = well fitted falling curve with a large enough effect; inconclusive = small, poorly fitted or top-dose-only effect; inactive = no such curve, though single readings can be large or run the other way; note: nearly all actives have a fitted effect of over 50% in size
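Fission yeast strain RE007, carrying one chromosomally integrated HIV-1 vpr copy, was seeded at OD 0.01 in PMG+AL medium with 23 nL pinned compound. After 24 h at 30 °C and 99% humidity, viability was read by BacTiter-Glo luminescence.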
FBPA Giardia inh – Giardia lamblia aldolase inhibition | purified Giardia FBPA | Potency, µM (top dose mostly 59.6 µM), hits mostly inhibitors | 290,000 tested, 0.71% active; note: nearly all actives have a fitted effect of over 55% in size
Target sequence (A8B2U2 whole entry, looked up): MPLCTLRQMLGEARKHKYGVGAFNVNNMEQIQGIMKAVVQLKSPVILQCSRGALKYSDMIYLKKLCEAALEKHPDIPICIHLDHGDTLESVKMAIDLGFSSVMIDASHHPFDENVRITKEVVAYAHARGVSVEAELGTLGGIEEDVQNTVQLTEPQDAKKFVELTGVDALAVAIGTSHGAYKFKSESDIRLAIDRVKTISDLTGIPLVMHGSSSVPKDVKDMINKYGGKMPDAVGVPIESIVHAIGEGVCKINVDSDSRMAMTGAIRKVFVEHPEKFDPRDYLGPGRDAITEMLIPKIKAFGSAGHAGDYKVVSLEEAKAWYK
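40 nM FBPA preincubated 10 min at RT with compound (up to 57.5 uM final), then substrate plus GAPDH/TPI/NAD/arsenate coupling and diaphorase/resazurin added. Fluorescence read after 20 min at RT, 525/598 nm.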
HCMV inh – blocks human cytomegalovirus replication. HFF cells, HCMV-luciferase reporter, 72 h; stronger effect = lower value. activity change, negative = inhibition, % at 57.5 µM. 410,000 tested, 4.5% active. AID 1259415; in the data active = activity change below about -60%; inconclusive = no clear call, values can overlap the other calls; inactive = above about -39%
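HFF cells seeded 16 h at 37C, treated with compounds, infected with luciferase-reporter HCMV at MOI 1 PFU/cell; luciferase read at 72 h post infection, normalized to buffer-only and Salinomycin controls.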
FMDV antiviral – blocks foot and mouth disease virus | FMDV antiviral cell-based qHTS | Potency, µM (series often up to 57.9 µM), hits mostly inhibitors | 410,000 tested, 1.2% active; calls by dose curve; tested in HEK293T cells; note: read-out not given here; nearly all actives have a fitted effect of over 45% in size
Sm TGR inh – blocks Schistosoma mansoni thioredoxin glutathione reductase. Q962Y6. purified TGR, DTNB reduction, TNB absorbance 405 nm. Potency, µM (series often up to 114 µM), actives largely listed as inhibitors. 360,000 tested, 3% active; note: nearly all actives have a fitted effect of over 60% in size
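Kinetic colorimetric format: TGR-catalysed, NADPH-driven DTNB reduction monitored via TNB absorbance. Enzyme dispensed at 20 nM; compound exposure 15 min at room temperature before reaction start.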
Tb PYK inh – inhibitors of Trypanosoma brucei pyruvate kinase; 410,000 tested, 0.12% active; Potency, µM (top dose mostly 76.8 µM), hits mostly inhibitors; TbPYK enzyme, Kinase-Glo Plus ATP luminescence, 45 min; note: nearly all actives have a fitted effect of over 50% in size
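Enzyme and substrate buffer are dispensed first and compound is pin-transferred. ADP at 130 uM final then starts the reaction, which runs 45 min at room temperature. Detection reagent is added for 10 min before luminescence is imaged.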
A number is an active result; - = inactive; ? = inconclusive; . = no result shown. Compounds with a hit are over-represented: about 7.7% of the library has one in this group of screens. Unless noted, calls come from the whole dose curve; as a rule, active = well fitted curve in the direction sought with a large enough effect; inconclusive = small, poorly fitted or top-dose-only effect, or another doubt; inactive = no such curve, though single readings can be large; an effect the other way counts as inactive or inconclusive.

SMILES | RE007 growth inh | FBPA Giardia inh | HCMV inh | FMDV antiviral | Sm TGR inh | Tb PYK inh
O=C(COC(=O)Cc1n[nH]c(=O)c2ccccc12)Nc1ccc(Cl)cc1F | - | - | - | - | - | -
CCOC(=O)c1cc(NC(=O)c2ccc(Cl)cc2)c(=O)n2c1oc1ccccc12 | . | . | - | - | - | -
COc1cccc(C(=O)Nc2cccc(-c3nnc(-c4ccco4)o3)c2)c1 | - | - | ? | 14.1µM | - | -
C=C(C)Cn1c(=O)c2c(nc3n2CCN3c2cc(C)cc(C)c2)n(C)c1=O | . | . | - | - | - | -
O=[N+]([O-])c1nn(-c2ccc3c(c2)OCCO3)n(O)c1=Nc1ccc(Cl)cc1 | - | - | -90.6 | . | 35.5µM | -
Cc1ccc(C)c(-c2nnc(NC(=O)c3ccc4c(c3)OCCO4)o2)c1 | . | . | ? | - | - | -
Cc1ccc2cc(C#N)c(NCCNC(=O)C3CC3)nc2c1C | - | - | -88 | ? | - | -
CCCCN1C(=O)NC(=O)/C(=C/c2cnc(SC)nc2)C1=O | - | - | - | - | 7.08µM | ?
COC(=O)[C@H](Cc1ccccc1)NS(=O)(=O)N[C@@H](Cc1ccccc1)C(=O)OC | - | . | -62 | - | - | -
COc1ccc(N2C3=C(C(=O)CC(C)(C)C3)C(c3ccccc3OC)C3=C2CC(C)(C)CC3=O)cc1 | - | - | -65 | - | - | -
NS(=O)(=O)c1ccc(CCNC(=S)Nc2ccccc2)cc1 | - | - | - | - | ? | -
Cc1ccc(C[C@@H](NS(=O)(=O)c2ccc(C(=O)O)cc2)C(=O)O)cc1 | . | - | . | . | - | .
COc1ccccc1C(CC(=O)c1ccccc1)C(=O)c1ccccc1 (stereo not given) | - | . | - | - | . | .
Cc1c(C(=O)NCC2(c3ccccc3)CCOCC2)cnn1-c1nccc(-c2ccco2)n1 | . | . | . | - | . | .
C/C(=N/O)c1no[n+]([O-])c1/C(C)=N\O | - | - | - | - | 7.1µM | -
Cc1c(C(=O)Nc2ccc(-c3nc4cc(Cl)ccc4o3)cc2)oc2ccccc12 | . | . | - | - | - | -
ClCc1ncc(-c2ccc(Cl)cc2)o1 | - | - | ? | - | 25µM | -
O=[N+]([O-])c1nn(-c2ccc3c(c2)OCCO3)n(O)c1=NC1CCCC1 | - | - | - | - | - | -
CCN(C(=O)C1CCN(S(=O)(=O)c2ccc3c(c2)CCCN3C(=O)C2CCC2)CC1)c1cccc(C)c1 | . | . | - | ? | - | -
CN1C(=O)CC(N2CCC(c3nc4ccccc4[nH]3)CC2)C1=O (stereo not given) | - | - | - | - | 89µM | -
CCc1ccc(NC(=O)C(NS(=O)(=O)c2cccs2)C(C)C)cc1 (stereo not given) | . | . | - | - | - | -
COc1ccc(-c2nnc3n2N=C(c2c(OC)cccc2OC)CS3)c(OC)c1 | . | - | . | . | . | .
CC(C)N1C(=O)C[C@H](S(=O)(=O)c2ccccc2)[C@H]1c1ccccc1 | . | . | - | . | . | .
Cc1c(C(=O)NCC(C)(C)N2CCOCC2)cnn1-c1ncc2c(n1)-c1ccccc1CCC2 | . | . | . | - | . | .
CCCc1c(C(=O)N/N=C(\CC)c2ccccc2)nnn1-c1nonc1N | - | . | -63 | - | . | -
SMILES | RE007 growth inh | FBPA Giardia inh | HCMV inh | FMDV antiviral | Sm TGR inh | Tb PYK inh
O=C(CSC1=Nc2ccccc2C2=NC(CCC(=O)NC3CCCCC3)C(=O)N12)Nc1cccc(Cl)c1 (stereo not given) | . | . | - | - | - | -
Cc1ccc(-n2cnc3cc(NCc4cccs4)ccc32)cc1 | 22.4µM | - | - | - | - | -
CCOc1cccc(CNCCO)c1OCc1ccc(Cl)cc1 | - | - | ? | ? | ? | -
Cc1ccccc1-c1nc(NC(=O)CSc2ncnc3sc4c(c23)CCCC4)ns1 | . | . | - | - | - | -
CC(C)(C)c1ccc(C(=O)NC(=S)NCc2ccco2)cc1 | - | . | - | - | ? | -
C#CCOCCOCCOCCNc1nc(N2CCOCC2)nc(N2CCN(C(=O)CCCCCCCCCCNC(=O)[C@@H]([C@H](C)O)n3cc(C)nn3)CC2)n1 | - | . | - | - | ? | -
Clc1ccc2c(NNc3ccccc3Cl)ccnc2c1 | - | - | - | - | - | -
O=S(=O)(NCc1ccccc1)NCc1ccccc1F | - | - | - | - | - | -
O=S(=O)(c1ccc(NC(=S)NN=Cc2ccccc2O)cc1)N1CCCCC1 | - | . | -61 | - | . | -
CCOc1ccc(NC(=O)NCCN2CCN(c3cc(Cl)ccc3C)CC2)cc1 | . | . | - | - | - | -
COCCNc1oc(-c2ccco2)nc1S(=O)(=O)c1ccccc1 | - | . | . | - | 50µM | -
COc1ccccc1NC(=O)Nc1ccc(Cl)c(S(=O)(=O)Nc2ccccc2OC)c1 | - | - | - | - | - | ?
CN1CCN(c2nc(-c3ccncc3)nc3ccccc23)CC1 | - | - | - | - | - | -
COc1ccc(OC)c(NC(=O)NCCc2c[nH]c3ccccc23)c1 | - | - | -87 | - | - | -
C=CCn1c(O)c(N=O)c2ccccc21 | - | - | - | - | - | -
CCc1ccc(C(O)(C(C)C)C(CN2CCOCC2)c2ccccc2)cc1 (stereo not given) | - | - | -76.6 | - | - | -
O=C(O)CCc1ccc(-c2ccc(Br)cc2)o1 | ? | - | - | - | 7.9µM | ?
COc1ccc2c(c1)[C@@H](NC(=O)OCc1ccccc1)[C@H](C)[C@@H](c1ccccc1)N2Cc1ccccn1 | . | . | - | . | . | .
C#CC1(N2CCCCC2)CCCCC1 | - | . | -62 | - | . | -
Cc1ccc(C)c(N2CCN(CCCNC(=O)CCC(=O)N3CCOc4ccc(Cl)cc43)CC2)c1 | . | . | -83 | . | - | .
Cc1c(NC(=O)C(C)(C)Oc2ccc(Cl)cc2)cccc1-c1nc2ccccc2o1 | . | . | - | - | - | -
O=C(Nc1cccc([N+](=O)[O-])c1)c1ccc2c(c1)OCCO2 | - | - | -107.1 | - | - | -
CCCC(=O)NC(c1ccco1)c1cc(Cl)c2cccnc2c1O (stereo not given) | - | ? | -98.1 | - | - | -
Cc1ccc(C(=O)NCCn2cc(SCC(=O)N3CCOCC3)c3ccccc32)cc1 | - | - | -63 | - | - | -
O=C(Oc1ccc[nH]c1=O)c1cc([N+](=O)[O-])cc([N+](=O)[O-])c1 | . | ? | - | - | 79.4µM | -
SMILES | RE007 growth inh | FBPA Giardia inh | HCMV inh | FMDV antiviral | Sm TGR inh | Tb PYK inh
O=C(Nc1cccc(NC(=O)c2ccccc2Cl)c1)c1ccc([N+](=O)[O-])o1 | - | - | -97.8 | - | ? | -
CCOc1ccccc1-c1nnc2n1N=C(c1ccc(OC)c(OC)c1)CS2 | . | - | . | . | . | .
O=c1c(Cl)cc(Cl)nn1-c1ccccc1 | ? | - | -66 | 35µM | ? | -
Cc1oc(-c2cccs2)nc1CS(=O)CC(=O)NC1CCCCCC1 (stereo not given) | - | - | - | - | 18µM | -
O=C(COc1ccccc1)NC(=S)Nc1cccc(NC(=O)c2ccccc2Cl)c1 | - | - | -64.1 | - | - | -
CCN(CC)c1ncnc2scc(C3COc4ccccc4O3)c12 (stereo not given) | - | - | ? | ? | - | -
